Assay outcomes deposited in PubChem BioAssay by The Scripps Research Institute Molecular Screening Center.
FBW7 activator: activators of human E3 ligase FBW7. Q969H0. AID 1259310. normalized activity (activation), % at 26.1 µM. 0.13% of 650,000 active. AlphaScreen FBW7–phospho-cyclin E peptide binding, activator screen; in the data active means normalized activity above about 1.9%;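 further: purified mutant Fbw7 with reduced substrate affinity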
GPR151 activ: activators of human GPR151; Q8TDV0; PathHunter beta-arrestin GPR151 cells, luminescence; activation, % at 11.2 µM; 1% of 650,000 active; AID 1508602; in the data active means activation above about 4.9%;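 further: 0% = median of compound wells and 100% = cells with positive control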
TEAD-YAP inh: TEAD-YAP interaction inhibition; HEK-TIYL cells, TEAD-Gal4/YAP UAS-luciferase luminescence; inhibition, % at 9.12 µM; 1.4% of 640,000 active; AID 1259422; in the data active means inhibition above about 32%;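 further: 0% = median of test compound wells and 100% = reference inhibitor wells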
MITF primary: blocks human microphthalmia-associated transcription factor; AlphaScreen MITF homodimerization, bead proximity signal; O75030; 0.91% of 650,000 active; inhibition, % at 2.6 µM; in the data active means inhibition above about 50%;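 further: 0% = vehicle wells with protein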
Target sequence (O75030 whole entry, looked up): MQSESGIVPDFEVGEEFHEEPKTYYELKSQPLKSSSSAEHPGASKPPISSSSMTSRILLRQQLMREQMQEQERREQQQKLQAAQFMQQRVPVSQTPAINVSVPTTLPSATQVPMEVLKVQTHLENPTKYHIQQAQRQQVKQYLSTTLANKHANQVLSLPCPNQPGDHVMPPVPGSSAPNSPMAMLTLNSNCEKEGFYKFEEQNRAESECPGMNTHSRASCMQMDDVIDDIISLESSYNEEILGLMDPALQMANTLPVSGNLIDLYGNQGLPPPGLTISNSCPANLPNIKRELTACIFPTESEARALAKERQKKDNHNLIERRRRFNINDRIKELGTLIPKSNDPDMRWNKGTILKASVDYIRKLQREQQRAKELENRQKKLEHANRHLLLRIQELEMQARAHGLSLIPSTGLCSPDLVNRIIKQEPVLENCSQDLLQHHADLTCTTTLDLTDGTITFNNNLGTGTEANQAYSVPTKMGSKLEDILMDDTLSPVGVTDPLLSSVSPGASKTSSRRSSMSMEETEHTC
GPR151 conf act: human GPR151 activation, confirmation screen; shares compounds with GPR151 activ; GPR151 PathHunter beta-arrestin cells, luminescence, 90 min; % of EA-reagent control over plate median; activation, % at 11.2 µM; 6,700 tested, under 10 active;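 active means mean percent activation across replicates above the confirmation screen cutoff of 4.91%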
GPR119 ag: activates human GPR119 in a GPR151 counter-screen; shares compounds with GPR151 activ; GPR119 PathHunter beta-arrestin cells, luminescence, 90 min; 0 = compound-well median, 100 = enzyme-acceptor control; activation, % at 11.2 µM; 0.3% of 6,700 active; AID 1508611;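 active means mean percent activation in the counterscreen above 29.09%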;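 further: counterscreen on off-target GPR119 to flag nonselective hits from the GPR151 activator screen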
The depositor's hits bear a star; / = not tested or not shown. The list is not random: actives were taken first. Their share in the collection is about 3.5%.

SMILES	FBW7 activator	GPR151 activ	TEAD-YAP inh	MITF primary	GPR151 conf act	GPR119 ag
COc1ccc(CSc2nnnn2C)cc1F	0.1	5.5*	-7.7	3.4	-0.1	-7.0
O=c1[nH][nH]c(=O)c2cc(Oc3ccc([N+](=O)[O-])cc3)ccc12	-0.1	0.6	-3.6	-10.6	/	/
Cc1cc(C(F)(F)F)nc2snc(Br)c12	0.0	5.2*	2.0	7.8	-1.0	-8.7
O=[N+]([O-])c1ccc(Oc2ccc(S(=O)(=O)/C=C/c3ccccc3)cc2)cc1	0.0	2.6	17.4	-6.3	/	/
COCC(=O)n1nc(NCc2ccc(OC)cc2)nc1NCc1ccc(OC)cc1	-0.1	3.4	3.7	-15.7	/	/
CCN1CCN(CC(O)COC(c2ccccc2)c2ccccc2)CC1 (stereo not drawn)	0.3	1.9	0.6	-20.0	/	/
COc1cccc(N2CC(NC(=O)N3CCN(c4ccc([N+](=O)[O-])cc4)CC3)CC2=O)c1 (stereo not drawn)	-0.2	12.4*	20.4	9.7	-0.4	-3.4
CCc1ccc(OCC(O)Cn2c(C3CC(=O)N(c4ccccc4F)C3)nc3ccccc32)cc1 (stereo not drawn)	0.1	3.4	10.5	-14.7	/	/
C=CCC1C=CCC(CC=C)N1C(=O)c1ccccc1[N+](=O)[O-] (stereo not drawn)	-0.3	9.2*	1.1	-3.7	0.3	-1.6
CSc1ncc(CN2CCN(C3CCCC3)C(CCO)C2)cn1 (stereo not drawn)	0.0	9.7*	2.9	-0.7	-0.4	0.3
CCN(CC)c1nc(NCc2cccc(C(F)(F)F)c2)nc(NCc2ccc3c(c2)OCO3)n1	0.1	6.4*	-6.2	6.7	0.0	-10.1
CCOc1ccc(NC(=O)COC)cc1	0.1	5.4*	-13.1	2.4	0.6	5.8
Cc1ccc(-c2nc3ccccc3s2)cc1NC(=O)c1cccc(I)c1	-0.1	1.4	2.2	7.8	/	/
Cc1ccc(C(=O)/C=C/c2ccc(Br)cc2)o1	0.0	-0.2	0.6	7.5	/	/
COc1ccccc1CN[C@H]1C[C@H]2C(=O)N[C@H](CO)C(=O)N2C1	0.0	-0.3	-4.9	16.6	/	/
Cc1ccc(Sc2cc(C(=O)NC3CC3)c3ccccc3n2)cc1	0.0	5.4*	0.7	2.8	-0.2	-5.3
CCOc1ccc(Nc2nc(NCc3ccco3)c3ccccc3n2)cc1	-0.2	5.1*	49.0*	-3.1	-0.2	11.4
O=C1CSC2(C(=O)Nc3ccccc32)N1c1cc(F)ccc1F (stereo not drawn)	-0.3	-1.0	0.1	-14.2	/	/
CC[C@H](C)[C@H](NC(N)=O)C(=O)Nc1ccc(I)cc1	0.1	0.2	-2.6	-5.1	/	/
Cc1cc(OCCN2CC(C)CC(C)C2)ccc1[N+](=O)[O-] (stereo not drawn)	-0.2	-0.7	1.0	15.5	/	/
COc1ccc(-c2c3c(=O)n(C)c(=O)n(C)c3cn2-c2cc(C)ccc2O)cc1	-0.1	5.4*	-10.0	12.9	0.0	10.6
Cc1nc2c(C(=O)O)cnn2c(C)c1Cc1ccc(Cl)cc1	0.0	5.8*	7.2	6.2	0.7	7.8
Cc1cncc2c(S(=O)(=O)N3CCCN(C(=O)CN)C[C@@H]3C)cccc12	-0.5	2.5	-6.7	11.3	/	/
CCOCCOC(=O)c1ccc(NC(=O)COc2ccccc2)cc1	0.1	5.0*	9.3	-5.6	-0.8	-12.3
O=C(O)c1cc(C2COc3ccccc3O2)nc2ccc(-c3cn[nH]c3)cc12 (stereo not drawn)	0.0	12.6*	3.8	20.8	0.6	2.6
SMILES	FBW7 activator	GPR151 activ	TEAD-YAP inh	MITF primary	GPR151 conf act	GPR119 ag
Cc1cc(NC(=O)c2ccc(C)s2)n(-c2nc3ccccc3[nH]2)n1	0.2	5.3*	0.1	3.2	0.1	1.6
CCC(C)Oc1ccc(C=C2C(=O)N(C)C(=S)N(C)C2=O)cc1OC (stereo not drawn)	0.1	-1.0	0.5	14.4	/	/
CCOC(=O)CN1C(c2ccccc2OC)Nc2ccc(Br)cc2C1c1ccccc1 (stereo not drawn)	-0.1	-1.0	-11.2	5.7	/	/
COc1cccc(C=Nc2ccc(C)c(F)c2)c1O	0.5	5.8*	7.5	-2.2	0.0	10.6
O=C(O)CCC/C=C\C[C@H]1[C@@H](/C=C/[C@@H](O)CCc2ccccc2)[C@H](O)C[C@H]1O	/	-1.2	/	12.2	/	/
O=C(Nc1ccncc1)c1cc(-c2ccncc2)nc2ccccc12	0.2	5.2*	-15.2	-4.5	2.7	14.6
COc1ccc(CN2CCN(CCCc3ccccc3)C(CCO)C2)c(OC)c1 (stereo not drawn)	0.0	5.0*	6.0	-17.1	0.5	5.2
CCNC(=S)N1CCN(Cc2ccc(F)cc2)CC1	0.4	6.6*	-1.9	12.8	0.0	-9.6
O=C(NCc1nc2ccccc2[nH]1)c1cccc(-c2ccccc2)n1	0.1	7.1*	8.0	-3.1	1.3	-2.8
CC(NC(=O)OCCOc1ccccc1)(C(F)(F)F)C(F)(F)F	0.0	-0.4	9.8	-8.9	/	/
O=C1c2cc3ccccc3cc2C(=O)N1Cc1ccco1	0.2	5.8*	9.3	16.8	-0.1	-8.0
Cc1nnc(SCCNC(=O)c2cc(COc3cccc(C(F)(F)F)c3)on2)s1	0.0	1.6	2.3	8.1	/	/
COc1ccc(NC(=O)N2CCC(CN3CCOCC3)CC2)cc1OC	0.4	6.9*	5.5	5.3	0.8	6.5
CCN1CCN(c2ncc(C(=O)Nc3ccc(Br)cc3C)c3ccccc23)CC1	0.0	0.1	-3.9	5.9	/	/
O=C(c1ccccc1)c1cccc(-n2c(=O)c3ccccc3c3ccccc3c2=O)c1	0.0	-0.8	1.9	9.8	/	/
COc1ccc2[nH]c3c(=O)n(CCCCCC(=O)NCC(OC)OC)c(=S)[nH]c3c2c1	-0.1	-0.6	-0.9	-19.4	/	/
CC(=O)c1cc(-c2ccccc2)n(CC(=O)N2CCN(C3CCCCC3)CC2)c1C	0.5	1.0	2.7	14.9	/	/
O=C(Cn1cncn1)NN=C1c2ccccc2-c2ccccc21	-0.2	5.2*	-5.5	-2.8	0.7	6.4
CC1Sc2cc(S(=O)(=O)CCC(=O)NC3CCCC(C)C3C)ccc2NC1=O (stereo not drawn)	-0.2	5.1*	15.1	-1.7	0.6	7.9
N#Cc1cccc(CSc2nc3ccncc3[nH]2)c1	0.8	-0.7	2.5	5.9	/	/
O=C(Nc1ccc(Br)cc1F)NC1CCCCC1	-0.1	6.6*	-44.6	-4.0	0.9	-0.1
O=C(CN1CCN(C(=O)c2ccco2)CC1)NN(Cc1ccccc1)c1ccccc1	0.0	5.4*	2.8	34.5	0.1	-5.5
COc1cccc(C2C(C#N)=C(N)Oc3cc(N)ccc32)c1OC (stereo not drawn)	0.1	0.6	2.4	16.5	/	/
CC(C)CNC(=O)NC(=O)COC(=O)c1ccccc1N=Nc1ccc(O)cc1	0.6	5.9*	4.5	14.7	1.0	6.3
O=C(Cn1nnc(-c2ccc([N+](=O)[O-])cc2)n1)NCC1CC1	0.5	5.9*	-4.6	14.0	1.2	4.7
Cc1nn(C)c(Cl)c1CN1CCN(C2CCCCC2)C(CCO)C1 (stereo not drawn)	-0.1	8.9*	8.0	9.4	-0.4	-1.0
